Assay outcomes as filed in PubChem.
Shown are actives, neighbours in structure and some others; about 1.6% of the full set was active somewhere.
BJeLR viability: BJeLR cell viability loss; BJeLR (HRASV12) viability, CellTiter-Glo ATP luminescence, 48 h; inhibition, % (test concentration not listed); 300,000 compounds, 0.17% hits; in the data active = inhibition above about 50%
Mtb hypoxia rep: inhibitors of hypoxia-regulated fluorescent reporter in Mycobacterium tuberculosis; M. tuberculosis hypoxia-regulated fluorescent reporter, fluorescence; fluorescence inhibition, % (concentration not given with the values); 300,000 compounds, 0.1% hits; AID 1159583; in the data active = fluorescence inhibition mostly above about 23%, no sharp cut-off; inactive = mostly below about 17%
CCHFV vOTU inh: CCHFV vOTU protease inhibition; AID 651958; 370,000 compounds, 0.55% hits; Pep-AMC fluorescence; inhibition, % at 11.5 µM; in the data active = inhibition above about 30%; note: 0% = vehicle wells with enzyme and 100% = no enzyme wells
Sa ugtP lethal: compounds lethal to S. aureus RN4220 ugtP deletion mutant. growth inhibition, % (test concentration not listed). 330,000 compounds, 0.54% hits. OD600 growth, 16 h. AID 1259309; in the data active = growth inhibition above about 68%;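 note: plate controls were untreated wells for no effect and antibiotic for full effect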
RecA intein inh: Mtb RecA intein splicing inhibition; inhibition, % (test concentration not listed); P9WHJ3; AID 2221; 290,000 compounds, 0.75% hits; cell-free RecA intein splicing, fluorescence; in the data active = inhibition above about 30%;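 note: 0% = vehicle wells and 100% = reference inhibitor control wells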
Target sequence (P9WHJ3 whole entry, looked up): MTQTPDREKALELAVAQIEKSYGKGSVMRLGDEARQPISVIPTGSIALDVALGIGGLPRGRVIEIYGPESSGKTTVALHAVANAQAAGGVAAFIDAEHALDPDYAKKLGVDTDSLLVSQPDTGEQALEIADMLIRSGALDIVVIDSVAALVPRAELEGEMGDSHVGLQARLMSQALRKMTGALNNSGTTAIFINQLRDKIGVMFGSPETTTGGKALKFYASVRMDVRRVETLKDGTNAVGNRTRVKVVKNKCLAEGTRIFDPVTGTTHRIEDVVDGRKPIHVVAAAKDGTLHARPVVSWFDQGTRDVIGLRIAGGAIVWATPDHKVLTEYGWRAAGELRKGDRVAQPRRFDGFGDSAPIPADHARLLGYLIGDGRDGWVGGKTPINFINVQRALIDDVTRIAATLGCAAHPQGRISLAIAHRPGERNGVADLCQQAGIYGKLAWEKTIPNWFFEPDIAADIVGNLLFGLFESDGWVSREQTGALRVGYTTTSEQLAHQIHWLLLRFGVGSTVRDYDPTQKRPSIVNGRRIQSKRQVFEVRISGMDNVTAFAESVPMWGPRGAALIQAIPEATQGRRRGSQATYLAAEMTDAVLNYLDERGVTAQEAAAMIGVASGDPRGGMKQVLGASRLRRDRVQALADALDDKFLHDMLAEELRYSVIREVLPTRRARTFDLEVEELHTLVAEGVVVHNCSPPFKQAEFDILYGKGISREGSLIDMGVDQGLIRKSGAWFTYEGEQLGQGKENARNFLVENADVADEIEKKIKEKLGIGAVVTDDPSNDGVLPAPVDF
RN4220 kill: kills Staphylococcus aureus RN4220 | S. aureus RN4220 growth, OD600, 16 h | inhibition, % (test concentration not listed) | 330,000 compounds, 0.33% hits | AID 1259311; in the data active = inhibition above about 85%;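 note: plate controls were untreated cells for no effect and reference antibiotic for full effect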
* = called active by the depositor; ! = a repeat was not active.

What do the screens show for `COc1ccc(C(=O)C2CC[C@](C)(C(=O)O)C2(C)C)cc1` (some centres not stated)?
Mtb hypoxia rep: 6; Sa ugtP lethal: 0; RN4220 kill: 4

What do the screens show for `O=C(Nc1ccc(N2CCOCC2)c(Cl)c1)c1ccc([N+](=O)[O-])o1`?
BJeLR viability: -16; Mtb hypoxia rep: 25; CCHFV vOTU inh: -5; Sa ugtP lethal: 96*; RecA intein inh: -3; RN4220 kill: 65

How did CC(C)(C)NC(=O)C=Cc1ccc(C(F)(F)F)cc1 do in these assays?
Mtb hypoxia rep: -1; Sa ugtP lethal: 0; RN4220 kill: 5

How did CC(=CCC1=C(C)C(=O)c2ccccc2C1=O)CCCC(C)CCCC(C)CCCC(C)C (configuration not stated) do in these assays?
Mtb hypoxia rep: 1; Sa ugtP lethal: -1; RN4220 kill: 8

How did O=C(N/N=C/c1cccs1)c1cc(-c2ccncc2)nc2ccccc12 do in these assays?
BJeLR viability: 56*; CCHFV vOTU inh: 0; RecA intein inh: 7

What do the screens show for `O=C1C=C(c2ccc(F)cc2OCc2ccccc2)CC(c2ccc(F)cc2)C1` (configuration not stated)?
Mtb hypoxia rep: 3; Sa ugtP lethal: 5; RN4220 kill: -3

How did CCOc1ccc(NC(=S)NC(=O)c2cnn(CC)c2)c([N+](=O)[O-])c1 do in these assays?
BJeLR viability: -6; Mtb hypoxia rep: 2; CCHFV vOTU inh: -7; Sa ugtP lethal: 85*; RecA intein inh: -6; RN4220 kill: 4

What do the screens show for `COc1ccc(C2C=CCN(CC3CC3)CC(=O)N2Cc2ccc(F)cc2)cc1` (configuration not stated)?
Mtb hypoxia rep: 9; Sa ugtP lethal: -1; RN4220 kill: 9

How did CC1Oc2ccccc2C=C1C1C(=C(O)c2ccccc2)C(=O)C(=O)N1CCCN(C)C (configuration not stated) do in these assays?
Mtb hypoxia rep: 11; Sa ugtP lethal: 2; RN4220 kill: 3

Results for CC=C(C)C(=O)Nc1cccc(C2=NOC3(C2)CC(C(N)=O)N(C(=O)C(c2ccccc2)c2ccccc2)C3)c1 (configuration not stated) ?
Mtb hypoxia rep: 3; Sa ugtP lethal: 3; RN4220 kill: 4

How did COc1ccc(CN2CCC(=O)N(C(CO)Cc3ccccc3)CC2)cc1 (configuration not stated) do in these assays?
Mtb hypoxia rep: -2; Sa ugtP lethal: -3; RN4220 kill: 3

Results for O=C(CN1CCOCC1)NN=Cc1ccc(C(=O)O)cc1 ?
Mtb hypoxia rep: 2; Sa ugtP lethal: 0; RN4220 kill: 0

Results for CCCc1[nH]nc2c1C(c1ccc(OCCN3CCOCC3)c(OCC)c1)C(C#N)=C(N)O2 (configuration not stated) ?
BJeLR viability: -3; Mtb hypoxia rep: 10; CCHFV vOTU inh: 1; Sa ugtP lethal: 12; RecA intein inh: 44*; RN4220 kill: 7

Results for COC(=O)C1=C(c2ccc3ccccc3c2)CC2CCC1N2C(=O)N1CCCCC1 (configuration not stated) ?
Mtb hypoxia rep: 11; Sa ugtP lethal: 1; RN4220 kill: 2

How did CCc1ccc(C2CC=C(C(=O)O)C(c3ccc(F)cc3)N2S(=O)(=O)c2ccc(C)cc2)cc1 (configuration not stated) do in these assays?
Mtb hypoxia rep: 10; Sa ugtP lethal: 38; RN4220 kill: 13

How did CCn1c(=O)c(C(=O)NNC(=O)c2cccc(Cl)c2)c(O)c2ccccc21 do in these assays?
BJeLR viability: -1; Mtb hypoxia rep: 7; CCHFV vOTU inh: -12; Sa ugtP lethal: 100*; RecA intein inh: 5; RN4220 kill: 100*

How did COC(=O)C1=C(c2ccc(OC)c(OC)c2)CC2CCC1N2C(=O)NC(C)C (configuration not stated) do in these assays?
Mtb hypoxia rep: 4; Sa ugtP lethal: -5; RN4220 kill: 4

How did Oc1ccc(Cl)cc1Cc1cc(Cl)ccc1O do in these assays?
BJeLR viability: 3; Mtb hypoxia rep: 2; CCHFV vOTU inh: 18; Sa ugtP lethal: 86*; RecA intein inh: 13; RN4220 kill: 94*

What do the screens show for `COC(=O)C1=C(c2cccc(OCc3ccccc3)c2)CC2CCC1N2C(=O)NCc1ccc(C(F)(F)F)cc1` (configuration not stated)?
Mtb hypoxia rep: 4; Sa ugtP lethal: 11; RN4220 kill: -13

What do the screens show for `COc1ccc(C2CC=C(C(=O)O)C(c3ccc(F)cc3)N2S(=O)(=O)c2ccc(C)cc2)cc1OC` (configuration not stated)?
Mtb hypoxia rep: 8; Sa ugtP lethal: 2; RN4220 kill: 4

How did Nc1c(N(Cc2ccco2)C(=O)COc2ccc(Cl)cc2)c(=O)[nH]c(=O)n1Cc1ccccc1 do in these assays?
Mtb hypoxia rep: 7; CCHFV vOTU inh: 16; Sa ugtP lethal: 3; RN4220 kill: 6

How did O=C(Nc1ccc(Br)c(C(F)(F)F)c1)c1ccc(C(F)(F)F)cc1 do in these assays?
BJeLR viability: 8; CCHFV vOTU inh: 15; Sa ugtP lethal: 99*; RecA intein inh: 14; RN4220 kill: 101*

How did Cc1cc(CNC(=O)C2CC2C(NP(=O)(c2ccccc2)c2ccccc2)c2ccccc2)nn1C (configuration not stated) do in these assays?
Mtb hypoxia rep: 12; Sa ugtP lethal: -10; RN4220 kill: 5

How did COc1cccc(N=Nc2ccc(O)c3ncccc23)c1 do in these assays?
BJeLR viability: 66*; CCHFV vOTU inh: 12; RecA intein inh: -2

Results for COc1ccc([N+]([O-])=Cc2ccco2)cc1 ?
Mtb hypoxia rep: 6; Sa ugtP lethal: 0; RN4220 kill: 0

How did Cc1ccc(C2(COC(=O)C(C)C)CO2)c(OC(=O)C(C)C)c1 (configuration not stated) do in these assays?
BJeLR viability: 5; CCHFV vOTU inh: -13; RecA intein inh: -2

How did O=C([O-])c1cc(-c2ccccc2)cc(-c2ccccc2)[n+]1CCc1ccc(Cl)cc1 do in these assays?
Mtb hypoxia rep: 3; CCHFV vOTU inh: 13; Sa ugtP lethal: 100*; RN4220 kill: 88*

What do the screens show for `COc1cccc(-c2sc3ccc(OC)cc3c2-c2ccc(OCCN3CCCC3)cc2)c1`?
Sa ugtP lethal: 90*; RN4220 kill: 95*

How did O=C(Nc1ccccc1)C1=CC(c2ccc(Br)cc2)CC(OCc2ccc(CO)cc2)O1 (configuration not stated) do in these assays?
Mtb hypoxia rep: 0; Sa ugtP lethal: 1; RN4220 kill: -4
